The whole screen tested about 69,000 compounds, of which about 8,600 (12%) showed an effect of 50% or more. This excerpt belongs to a sample that is enriched for strong results.
Each molecule was assayed on Plasmodium berghei (assay: Screen against P. berghei liver stage (PbLuc), transformed with Luciferase, at 10uM). Details: tested at 10 uM.
Assay type: functional, HepG2

| SMILES | INHIBITION [%] |
| --- | --- |
| CCc1noc(C(C)N2CCC(O)CC2)n1 (centres undefined) | 37.9 |
| CC(C)(C)c1cc(=O)n2c(n1)SCC(C(=O)NCc1ccccn1)C2 (centres undefined) | 29.1 |
| N#Cc1ccc(CNC(=O)NC2CCN(CC(F)(F)F)C2)cc1 (centres undefined) | 52 |
| O=C(c1cc(C2CC2)on1)N1C[C@H]2CC[C@](O)(c3ccc(F)cc3)[C@H]2C1 | 1.75 |
| Cc1nc(C)n(CC2CCCN2CCOc2ccccc2C#N)n1 (centres undefined) | 17.4 |
| COC(=O)COn1c(SCC(=O)OC)nc2ccccc2c1=O | 28.3 |
| CCNC(=O)c1ccc(NC(=O)N(C)Cc2cccn2C)c(C)c1 | 54.6 |
| COc1ccc(Cc2nc3c([nH]2)CC(C)(C)CNC3=O)cc1OC | 13.9 |
| c1ccc(-n2ccc(CN3CCOC(Cn4cncn4)C3)n2)cc1 (centres undefined) | 7.08 |
| Cc1occc1C(=O)Nc1cccc(C(=O)OCC2CCCN2)c1 (centres undefined) | -24.7 |
| CCN1C[C@@H]2CN(C(=O)C3CC=CC3)C[C@@H]2C1=O | 15.7 |
| COc1ccccc1C1(CNc2cn[nH]c(=O)c2Cl)CC1 | -22.2 |
| Cc1cc(C(F)(F)F)nn1C(C)C(=O)Nc1ccc(Cl)cn1 (centres undefined) | 47.4 |
| COc1cc(C)nc(N2CCN(C(=O)c3cc(C)no3)CC2)n1 | 19.2 |
| Nc1nc2c(c(N3CCCC(CN4CCCC4=O)C3)n1)CCNCC2 (centres undefined) | 48.5 |
| CN(C1CCCN(c2ccccn2)C1)S(C)(=O)=O (centres undefined) | -2.25 |
| O=C(c1ccnnc1)N1C[C@H](OCC2CCOCC2)[C@H]2OCCC[C@H]21 | 4.68 |
| CCc1cnc(N2C[C@H]3CCCC(N(C)Cc4ccccn4)[C@H]3C2)nc1 (some centres undefined) | 33.1 |
| C1CC(NCC2CC2)CN(Cc2noc(C3CC3)n2)C1 (centres undefined) | 19.5 |
| CCC(O)Cn1nc(-c2ccc(C(=O)O)cc2)cc1-c1ccc(F)cc1 (centres undefined) | 38.05 |
| CCS(=O)(=O)N1CCC2(CN(c3cccc(F)c3)C(=O)CN2C)C1 (centres undefined) | 19.4 |
| Cc1cc(NC(=O)CCN2CCCC2Cn2cncn2)no1 (centres undefined) | 56.3 |
| COCCCS(=O)(=O)N1CCN(Cc2cccn2C)CC1 | 51.1 |
| COCCN(Cc1sccc1C)c1nc(C)nc2sccc12 | 14.6 |
| CC(C)NC(=O)Cn1cc(-c2ccccc2)cn1 | -16.7 |
| CCN1CCCN(C(=O)c2ccc(NC(=O)CC(C)C)c(C)c2)CC1 | 76.6 |
| CCCn1cnnc1CNC1CCCC1 | 9.91 |

| SMILES | INHIBITION [%] |
| --- | --- |
| CS(=O)(=O)N1CC[C@]2(C[C@H](Oc3ccccn3)CO2)C1 | -23.4 |
| OC(CN(Cc1ccccc1)Cc1ccccn1)c1cccs1 (centres undefined) | 55.9 |
| Cc1ccc(C2(O)CCN(Cc3nc(C)n4ccccc34)CC2)nc1 | 26.1 |
| CS(=O)(=O)NCCCN1CCCC1c1ccccc1 (centres undefined) | 9.25 |
| CC1(C)C(C(=O)NCCC2CN(Cc3c[nH]cn3)CCO2)C1(C)C (centres undefined) | 55.5 |
| COc1ccc(CNC(=O)c2nc3c(s2)CCN(C(C)=O)CC3)cc1 | 34.6 |
| COc1cccc(-c2n[nH]c3c2CN(C(=O)c2cc(C)n(C)n2)CC3)c1 | 36.6 |
| CN(C)C(=O)N1CCC(C(=O)NCCNc2ncccc2C#N)CC1 | 68.8 |
| O=C(CN1CCCCC1)N1CCC(c2cc(=O)n3c(n2)CCCCC3)C1 (centres undefined) | -15.3 |
| CNC(=O)CN1CCOCC2(CCCN(Cc3ccsc3)C2)C1 (centres undefined) | -17.1 |
| CC(C)CNC(=O)c1[nH]nc(C2CC2)c1Br | -7.46 |
| Cc1nc2cc(=O)[nH]n2c(C)c1CC(=O)Nc1cnn(C(C)(C)C)c1 | 49.6 |
| CN(C)S(=O)(=O)c1ccc(CN2CCCC2c2cccs2)o1 (centres undefined) | 22.3 |
| CO[C@@H]1CCN(Cc2cccs2)[C@@H]2CN(Cc3ccncc3)C[C@@H]21 | 46.4 |
| Cc1cc(C(=O)Nc2ccc(-c3nnc(N(C)C)o3)cc2)oc1C | 22.1 |
| O=C(CNC(Cn1cccn1)c1ccccc1)Nc1cnccn1 (centres undefined) | -12.4 |
| CC(=O)c1ccc(-c2cnn(CC(=O)Nc3ccnn3C)c2)nc1 | 46.1 |
| Cc1nc(CN2C(=O)CCC23CCN(c2ncccn2)CC3)cs1 | -38.1 |
| CC(C)Oc1ncnc2c1CCN(C(=O)c1cccn1C)CC2 | 7.39 |
| COc1ccc(COCC(=O)NC2CCc3nc(C)cn3C2)cc1 (centres undefined) | 21.7 |
| Cc1cnc(C)c(N2CCCC(CO)(Cc3ccccc3C)C2)n1 (centres undefined) | 68.4 |
| COc1cccc(CN2CCCCC2Cn2nc(C)nc2C)c1 (centres undefined) | -59.4 |
| O=C(NCC1CCCO1)c1cc(COc2ccccc2F)[nH]n1 (centres undefined) | 16.8 |
| CCOCCNC(=O)C(CCSC)NC(=O)c1ccc2ccccc2n1 (centres undefined) | 60.8 |
| CCC(CO)N(C/C(C)=C/c1ccco1)Cc1ccsc1 (centres undefined) | 42.3 |
| N#CC1(NC(=O)c2c(F)ccc(OC(F)F)c2F)CCOCC1 | -11.7 |
| Cc1noc(C)c1CN1CCC2(CC1)NC(=O)CC2c1cnn(C)c1 (centres undefined) | 12.5 |

From ChEMBL document CHEMBL4513216, “Probing the Open Global Health Chemical Diversity Library for Multistage-Active Starting Points for Next-Generation Antimalarials” (ACS Infect Dis, 2020)
